Experimental data reported in PubChem BioAssay (NCATS).
“And” between values parts separate entries of the source, which are not always exact repeats. Equal values may be shown once. Records with an inconclusive call do not appear. The source made the active and inactive calls. Unless noted, the call rests on the fitted dose curve; in most records, active means well fitted curve in the direction sought with a large enough effect in the repeat runs; inconclusive means weak or mixed curves; inactive means no such curve, though single readings can be large; an effect the other way counts as inactive or inconclusive.

Assays:
[1] = qHTS assay for small molecule disruptors of the mitochondrial membrane potential - 5 hr assay (AID 651755; calls by dose curve; further: on the % scale 0 is the no-effect control and ±100 the full control effect; nearly all actives have a fitted effect of over 40% in size)
How it was run: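 HepG2, 2,000 cells/well, overnight attach; cpd or DMSO 5 hr, 37C/5% CO2; Mito-MPS 30 min 37C; fluor 490/535 + 540/590 nm.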

[2] = target: Tumor necrosis factor (Homo sapiens) (UniProt P01375); assay: qHTS assay to identify small molecules that stimulate Tumor Necrosis Factor-alpha (TNF-alpha) secretion (AID 651757; active means well fitted curve in the direction sought with a large enough effect in the signal ratio; the % refers to the signal ratio; further: 0% is about no effect)
Tumor necrosis factor (Homo sapiens), sequence (P01375 whole entry, looked up): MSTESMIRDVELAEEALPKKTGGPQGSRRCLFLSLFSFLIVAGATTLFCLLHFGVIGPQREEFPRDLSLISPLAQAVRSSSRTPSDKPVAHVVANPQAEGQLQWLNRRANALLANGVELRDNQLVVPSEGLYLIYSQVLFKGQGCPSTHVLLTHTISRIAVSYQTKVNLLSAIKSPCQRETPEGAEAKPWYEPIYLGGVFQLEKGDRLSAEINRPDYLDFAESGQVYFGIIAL
How it was run: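 THP-1 cells (3000/well) exposed to compounds 17 hrs at 37 C. Secreted TNF-alpha detected by HTRF with cryptate- and XL665-labeled anti-TNF-alpha antibodies after 3 hr at room temperature.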

[3] = qHTS assay for environmental chemicals that activate the Aryl hydrocarbon Receptor (AhR) signaling pathway (AID 651777; active means well fitted curve in the direction sought with a large enough effect; an effect the other way counts as inactive or inconclusive; further: % of control where 0% means no effect; nearly all actives have a fitted effect of over 15% in size); details: 1A2-DRE human hepatoma cells, luciferase, 24 h; activation: active compounds read high
How it was run: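 Following a 24 hr incubation with test chemicals at 37 C and 5% CO2, 1A2-DRE human hepatoma cells received One-Glo reagent; after 30 min at room temperature, luciferase output reflected CYP1A2 induction via AhR.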

[4] = target: Peroxisome proliferator-activated receptor alpha (Homo sapiens) (UniProt Q07869); assay: qHTS assay for small molecule agonists of the peroxisome proliferator-activated receptor alpha (PPARalpha) signaling pathway (AID 651778; active means well fitted curve in the direction sought with a large enough effect; an effect the other way counts as inactive or inconclusive; further: % of control where 0% means no effect); details: PathHunter PPARalpha complementation, chemiluminescence, 6 h; active compounds read high
Peroxisome proliferator-activated receptor alpha (Homo sapiens), sequence (Q07869 whole entry, looked up): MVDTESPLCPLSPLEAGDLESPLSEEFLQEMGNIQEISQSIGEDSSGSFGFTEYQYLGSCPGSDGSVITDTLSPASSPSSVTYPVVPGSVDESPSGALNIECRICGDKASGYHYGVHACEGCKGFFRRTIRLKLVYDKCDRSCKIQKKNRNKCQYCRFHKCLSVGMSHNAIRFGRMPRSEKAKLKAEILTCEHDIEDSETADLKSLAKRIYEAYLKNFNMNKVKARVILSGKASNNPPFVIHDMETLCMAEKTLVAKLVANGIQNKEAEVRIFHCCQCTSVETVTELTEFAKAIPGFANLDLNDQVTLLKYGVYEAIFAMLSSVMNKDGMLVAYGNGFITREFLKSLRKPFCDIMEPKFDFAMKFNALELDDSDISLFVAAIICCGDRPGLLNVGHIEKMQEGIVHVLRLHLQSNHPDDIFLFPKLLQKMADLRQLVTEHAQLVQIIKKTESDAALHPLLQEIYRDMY
How it was run: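 Chemiluminescence from complemented enzyme reported PPARalpha activation in cells after 6 hr of compound treatment at 37 C. The detection reagent was incubated for 60 min at room temperature, and compounds were scored as agonists.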

[5] = qHTS assay for small molecule antagonists of the retinoid-related orphan receptor gamma (ROR-gamma) signaling pathway - cell viability counter screen (AID 720652);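 further: series mostly up to about 92 µM; compound exposure lasted 16 hr before ATP read; on the % scale 0 is the no-effect control and ±100 the full control effect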
How it was run: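 CHO cells carrying TET-inducible ROR and RORE-luciferase reporter, plated 5 hr, then dosed with compound plus doxycycline. After 16 hr at 37 C, viability read as intracellular ATP by CellTiter-Glo luminescence.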

[6] = qHTS assay for small molecule agonists of the antioxidant response element (ARE) signaling pathway measured by Nrf2-dependant transcriptional activity - cell viability counter screen (AID 720653); details: ARE-bla HepG2 viability, CellTiter-Glo ATP luminescence, 16 h; active compounds read low; further: on the % scale 0 is the no-effect control and ±100 the full control effect
How it was run: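 Cytotoxicity counter screen: intracellular ATP quantified by CellTiter-Glo luminescence in the same ARE-bla HepG2 plates, after 16 h compound exposure and a 2 h beta-lactamase substrate step.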

[7] = qHTS assay to identify small molecules that stimulate interleukin-8 (IL-8) secretion (AID 651758; active means well fitted activation curve with a large enough effect in the signal ratio; the % refers to the signal ratio; further: 0% is about no effect)
How it was run: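 Secreted IL-8 measured by TR-FRET sandwich (cryptate and XL665 antibodies) from THP-1 cells exposed to compound overnight (16 hrs, 37 C).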

[8] = target: Nuclear receptor ROR-gamma (Homo sapiens) (UniProt P51449); assay: qHTS assay for small molecule antagonists of the retinoid-related orphan receptor gamma (ROR-gamma) signaling pathway (AID 651802; active means well fitted curve in the direction sought with a large enough effect; an effect the other way counts as inactive or inconclusive;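 further: luciferase reporter luminescence driven by ROR response element; series mostly up to about 92 µM; on the % scale 0 is the no-effect control and ±100 the full control effect; nearly all actives have a fitted effect of over 60% in size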)
Nuclear receptor ROR-gamma (Homo sapiens), sequence (P51449 whole entry, looked up): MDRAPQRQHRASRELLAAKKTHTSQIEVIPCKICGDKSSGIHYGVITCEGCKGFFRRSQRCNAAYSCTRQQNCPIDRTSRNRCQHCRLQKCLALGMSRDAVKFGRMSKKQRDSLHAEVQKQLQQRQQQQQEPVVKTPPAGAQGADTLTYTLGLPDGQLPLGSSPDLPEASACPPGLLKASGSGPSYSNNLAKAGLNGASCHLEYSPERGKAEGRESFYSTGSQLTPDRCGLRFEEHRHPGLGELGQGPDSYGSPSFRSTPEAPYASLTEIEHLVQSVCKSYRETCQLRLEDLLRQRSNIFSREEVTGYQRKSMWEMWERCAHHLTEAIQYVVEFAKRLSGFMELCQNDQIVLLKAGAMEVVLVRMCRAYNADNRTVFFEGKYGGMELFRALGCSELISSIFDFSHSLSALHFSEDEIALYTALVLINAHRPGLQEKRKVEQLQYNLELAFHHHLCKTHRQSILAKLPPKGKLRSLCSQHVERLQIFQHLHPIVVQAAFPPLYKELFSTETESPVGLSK
How it was run: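 CHO cells with TET-inducible ROR-gamma and RORE-luciferase reporter, dosed then doxycycline-induced. After 16 h at 37C, One-Glo luminescence read; decreased signal indicates antagonism.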

[9] = qHTS assay for small molecule agonists of the antioxidant response element (ARE) signaling pathway measured by Nrf2-dependant transcriptional activity (AID 720636);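 further: HepG2 cells with an ARE-driven luciferase reporter; % of control where 0% means no effect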
How it was run: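 ONE-Glo luminescence, read 30 min after reagent addition at room temperature, reflected ARE reporter activity in HepG2 cells that had been incubated with compound for 16 hr at 37 C in 1% dialyzed FBS.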

[10] = qHTS assay for small molecule disruptors of the mitochondrial membrane potential - 1 hr assay (AID 651754; calls by dose curve; further: on the % scale 0 is the no-effect control and ±100 the full control effect; nearly all actives have a fitted effect of over 35% in size)
How it was run: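 HepG2 cells, attached overnight, were exposed to compound for 1 hr at 37C, then stained 30 min with a potentiometric dye. Ratio of red aggregate (590nm) to green monomer (535nm) fluorescence reports membrane potential; collapse shifts signal toward green.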

c1ccc2[nH]cnc2c1
inactive: Potency [1] | Potency [2] | activation [3] 1.2% | max response [4] -1.28% | Potency [5] | max response [6] -6.28%

c1ccc(Oc2ccccc2)cc1
inactive: Potency [1] | Potency [2] | Potency [7] | activation [3] -0.267% and -0.51% | max response [4] -7.64% and 0.0496% | Potency [8] | outcome [9] | Potency [5] | max response [6] 5.45% and -9.72%

CCC(C)O (centres undefined)
inactive: Potency [1] | Potency [2] | Potency [7] | max response [4] 0.282% | Potency [8] | Potency [5] | max response [6] -9.02%

CC(CCl)OC(C)CCl (centres undefined)
inactive: Potency [1] | Potency [2] | Potency [7] | max response [4] 4.09% | outcome [9] | Potency [5] | max response [6] 6.29%

CCCCCCCN
inactive: Potency [1] | Potency [2] | activation [3] -0.576% | max response [4] -4.9% | Potency [8] | outcome [9] | Potency [5] | max response [6] -1.43%

Fc1ccccc1
inactive: Potency [1] | Potency [2] | max response [4] 1.57% | Potency [8] | outcome [9] | Potency [5] | max response [6] 8.77%

CCC(C)(C)C
inactive: Potency [1] | Potency [2] | Potency [7] | activation [3] -1.03% | max response [4] -1.79% | Potency [8] | outcome [9] | Potency [5] | max response [6] -1.09%

CC(C)C=O
inactive: Potency [1] | Potency [2] | Potency [7] | activation [3] 0.299% | max response [4] -0.412% | Potency [8] | outcome [9] | Potency [5] | max response [6] -2.28%

C=Cc1ccccc1C=C
inactive: Potency [1] | Potency [2] | Potency [7] | activation [3] -0.496% | max response [4] -1.6% | Potency [8] | outcome [9] | Potency [5] | max response [6] 4.89%

CC(C)N(C)C
inactive: Potency [1] | Potency [2] | Potency [7] | activation [3] -0.41% | max response [4] -5.48% | Potency [8] | outcome [9] | Potency [5] | max response [6] 2.26%

N#CC1(O)CCCCC1
inactive: Potency [1] | Potency [2] | Potency [7] | activation [3] 2.1% | max response [4] -1.44% | Potency [8] | outcome [9] | Potency [5] | max response [6] 5.72%

O=C(O)CNC(=O)c1ccc([N+](=O)[O-])cc1
inactive: Potency [10] | activation [3] 0.908% | max response [4] -1.61% | outcome [9] | Potency [5] | max response [6] 1.63%

O=C1CCC(=O)O1
inactive: Potency [1] | Potency [2] | activation [3] -1.39% | max response [4] 3.38% | Potency [8] | outcome [9] | max response [6] -3.63%

O=Cc1cccc(Br)c1
inactive: Potency [1] | Potency [2] | Potency [7] | activation [3] 0.191% | max response [4] -2.07% | Potency [8] | outcome [9] | max response [6] 0.536%

CC(=O)OCCC(C)C
inactive: Potency [1] | Potency [2] | activation [3] 0.441% | max response [4] -9.14% | Potency [8] | outcome [9] | max response [6] -11%

CC(C)=CCC/C(C)=C/C=O
inactive: Potency [1] | Potency [2] | Potency [7] | activation [3] 1.06% and -1.3% | max response [4] -4.87% and -0.301% | Potency [8] | outcome [9] | Potency [5] | max response [6] -2.99% and -11.3%

CC(C)C(C)C
inactive: Potency [1] | Potency [2] | activation [3] 1.04% | max response [4] -4.01% | Potency [8] | outcome [9] | Potency [5] | max response [6] -1.72%

C=C(C)OC(C)=O
inactive: Potency [1] | Potency [2] | activation [3] -1.07% | max response [4] -3.39% | Potency [8] | outcome [9] | Potency [5] | max response [6] 7.41%

Cc1cccc(C(=O)O)c1
inactive: Potency [1] | Potency [2] | activation [3] 0.807% | max response [4] -3.59% | Potency [8] | Potency [5] | max response [6] -0.706%

Nc1c(Cl)cc(Cl)cc1Cl
inactive: Potency [1] | Potency [2] | activation [3] -0.694% | max response [4] -2.57% | outcome [9] | Potency [5] | max response [6] -2.36%

CSc1ccc(C=O)cc1
inactive: Potency [10] | activation [3] 0.018% | max response [4] -3.7% | Potency [8] | outcome [9] | Potency [5] | max response [6] -8.76%

Nc1cccc(C(F)(F)F)c1
inactive: Potency [1] | Potency [2] | Potency [7] | activation [3] 0.706% and 0.403% | max response [4] -0.773% and -2.14% | outcome [9] | Potency [5] | max response [6] 1.34% and -3.53%

C=C(C)C(=O)OCCCCCC
inactive: Potency [1] | Potency [2] | max response [4] -8.01% | Potency [8] | outcome [9] | Potency [5] | max response [6] -4.89%

CN(C)c1cccc(O)c1
inactive: Potency [10] | activation [3] 6.91% | max response [4] -3.12% | Potency [5] | max response [6] -0.49%

CNc1ccc([N+](=O)[O-])cc1
inactive: Potency [1] | Potency [2] | activation [3] 1.91% | max response [4] -2.03% | Potency [8] | outcome [9] | max response [6] 5.65%

O=C(O)c1cccc([N+](=O)[O-])c1
inactive: Potency [1] | Potency [2] | activation [3] 0.347% and -2.14% | max response [4] -2.18% and -2.21% | Potency [8] | outcome [9] | Potency [5] | max response [6] 20.3% and -7.83%

O=C(O)CNC(=O)c1ccc(CO)o1
inactive: Potency [1] | Potency [2] | activation [3] -1.34% | max response [4] -5.12% | Potency [8] | outcome [9] | Potency [5] | max response [6] -15.7%

CC(C)(C)OC=O
inactive: Potency [1] | Potency [2] | Potency [7] | activation [3] -1.07% | max response [4] -0.442% | Potency [8] | outcome [9] | Potency [5] | max response [6] 9.86%

CNc1ccccc1
inactive: Potency [1] | Potency [2] | Potency [7] | activation [3] 1.11% | max response [4] -7.07% | Potency [8] | outcome [9] | Potency [5] | max response [6] -0.57%

CCCCCCCCCCCCOCC1CO1 (centres undefined)
inactive: Potency [1] | Potency [2] | activation [3] 0.152% | max response [4] -0.128% | Potency [8] | outcome [9] | Potency [5] | max response [6] 2.47%

O=P(O)(OCc1ccccc1)OCc1ccccc1
inactive: Potency [1] | Potency [2] | activation [3] 1.44% | max response [4] 1.76% | outcome [9] | max response [6] 2.28%

c1ccc2c(c1)ccc1ncccc12
inactive: Potency [1] | Potency [2] | activation [3] 3.95% | max response [4] -1.09% | outcome [9] | max response [6] -7.13%

C1CCC2OC2C1 (centres undefined)
inactive: Potency [1] | Potency [2] | max response [4] -2.34% | Potency [8] | outcome [9] | Potency [5] | max response [6] -3.72%

O=Cc1ccccc1Cl
inactive: Potency [1] | Potency [2] | activation [3] -0.0176% | max response [4] -3.69% | Potency [8] | outcome [9] | Potency [5] | max response [6] -4.5%
